Most compounds without a hit are left out; they make up all but 0.27% or so of the library.
Tb PFK inh – inhibitors of T. brucei phosphofructokinase | T. brucei PFK, ADP-Glo luminescence | Potency, µM (series often up to 57.5 µM), without a hit: at the top dose activity, negative = inhibition, usual class: inhibitors | 330,000 compounds, 0.17% hits;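 also: 0% = uninhibited 1x PFK enzyme wells and -100% = no-enzyme wells; nearly all actives have a fitted effect of over 60% in size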
Target sequence (O15648 whole entry, looked up): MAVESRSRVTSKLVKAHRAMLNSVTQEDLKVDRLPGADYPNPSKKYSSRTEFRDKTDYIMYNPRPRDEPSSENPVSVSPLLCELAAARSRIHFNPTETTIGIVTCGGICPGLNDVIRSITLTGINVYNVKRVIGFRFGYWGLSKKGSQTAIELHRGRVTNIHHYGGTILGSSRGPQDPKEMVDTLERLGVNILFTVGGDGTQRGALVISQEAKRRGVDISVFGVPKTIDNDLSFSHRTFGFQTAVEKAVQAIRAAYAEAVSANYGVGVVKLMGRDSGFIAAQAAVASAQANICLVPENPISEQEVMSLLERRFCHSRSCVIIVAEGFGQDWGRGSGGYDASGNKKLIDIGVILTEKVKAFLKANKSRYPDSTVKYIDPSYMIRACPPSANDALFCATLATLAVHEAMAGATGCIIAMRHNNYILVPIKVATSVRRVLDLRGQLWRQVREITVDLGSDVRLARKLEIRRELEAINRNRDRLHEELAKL
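ADP-Glo luminescence quantified ADP after 45 min at room temperature, with 1.25 nM T. brucei PFK, 0.1 mM ATP and 0.5 mM fructose-6-phosphate in pH 8.0 TEA buffer. qHTS titrations up to 57 µM; curves classified by quality.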
B2AR arrestin – beta2AR (human) beta-arrestin recruitment activity. P07550. beta-arrestin recruitment to beta2AR, cell-based reporter. Potency, µM (highest dose often 46.1 µM), for inactives: at the top dose activation, usual class: activators. 330,000 compounds, 0.02% hits;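 also: 0% = DMSO controls and full agonism = EC100 isoproterenol or metaproterenol; nearly all actives have a fitted effect of over 65% in size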
BCR signal inh – inhibitors of chronic active B-cell receptor signaling; ABC-DLBCL IkBa-CBG/CBR reporter, luminescence ratio, 4 h; Potency, µM (doses to about 46.1 µM), without a hit: at the top dose activity change, negative = inhibition, actives largely listed as inhibitors; 340,000 compounds, 0.05% hits; AID 493014; active = well fitted inhibition curve with a large enough effect in the signal ratio, with a control signal flat, not every such curve was filed as active; inconclusive = small, poorly fitted or top-dose-only effect, or effect the other way, or a change in a side signal; the % refers to the signal ratio;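 also: plate controls were basal doxycycline-induced cells for no effect and cells given 10 µM MG132 for full effect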
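Compounds up to 46 uM were incubated four hours with TMD8 cells whose green CBG68 luciferase is fused to IkappaBalpha; red CBR luminescence normalised the signal, and concentration-effect curves were fitted to fusion, red and ratio data.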
MBNL1-CUG inh – MBNL1-poly(CUG) RNA binding inhibition | Q9NR56 | TR-FRET MBNL1-His/biotin-(CUG)12 binding, 665/545 ratio | Potency, µM (doses to about 57.5 µM), for inactives: at the top dose activity change, negative = inhibition, most hits filed as inhibitors | 280,000 compounds, 0.036% hits | AID 2675; active = well fitted inhibition curve with a large enough effect in the signal ratio, with a control signal flat, not every such curve was filed as active; inconclusive = small, poorly fitted or top-dose-only effect, or effect the other way, or a change in a side signal; inactive = no such curve, though single readings can be large or run the other way; the % refers to the signal ratio
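His-tagged MBNL1 binding to biotinylated (CUG)12 RNA was measured by TR-FRET using terbium anti-His antibody (0.055 ng/ul final) and streptavidin-XL665 (5 nM final). Compounds were titrated 92 nM to 58 uM; 60 min at room temperature.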
The depositor's hits bear a star; u = inconclusive; x = not tested or not shown; [ ] = dose if it differs, or a comment. Unless noted, calls follow the shape of the dose curve; as a rule, active = well fitted curve in the direction sought with a large enough effect; inconclusive = small, poorly fitted or top-dose-only effect, or another doubt; inactive = no such curve, though single readings can be large; an effect the other way counts as inactive or inconclusive. Unless noted, % is scaled to controls: 0 for no effect and ±100 for the full control effect; potency is read from the fitted curve at half-maximal effect.

SMILES | Tb PFK inh | B2AR arrestin | BCR signal inh | MBNL1-CUG inh
COc1cc2c(cc1OC)C1O[C@](CCCCN3C(=O)c4ccccc4C3=O)(C2)OC2=C1C(=O)c1ccccc1C2=O | -3.7%[11.5 µM] | -0.8%[9.22 µM] | u | 9.7%[11.5 µM]
COc1ccc(S(=O)(=O)N2CCCCCC2)cc1NC(=O)CN1C(=O)CNC1=O | 6.2% | 0.0% | -3.0% | x
COC(=O)c1c(NC(=O)c2cc3nc(-c4ccc(Br)cc4)cc(C(F)(F)F)n3n2)sc2c1CCCC2 | x | x | -1.6% | x
CC1=NN(c2cccc(C(=O)O)c2)C(=O)/C1=C\C=C\c1ccco1 | 21.3µM* | 0.3% | u | 9.3%
COc1ccc2[nH]c3c4c(ccc3c2c1)C(=O)C=CC4=O | 12µM* | u | u | 9.5%
N#Cc1ccccc1NC(=O)CSC1=Nc2ccccc2C2CC=NN12 (stereo not given) | -7.6% | -1.4% | 20µM* | -6.6%
CC(=O)Nc1ccc(S(=O)(=O)NCCc2csc3nc(-c4cccc(C)c4)nn23)cc1 | x | x | 9.6% | x
Cc1ccc(C)n1-c1ccc(C(=O)O)cc1 | 10.7µM* | 0.0% | -0.4% | -10.9%
C[C@H]1CN=C(N(C)C)N1CCc1ccc(F)cc1 | -6.6% | 0.2% | -7.6% | x
C[C@@H]1CN=C2N(CCNC(=O)CCC3CCCCC3)[C@H](Cc3ccc(O)cc3)CN21 | -10.8% | -1.0% | -18.9% | -2.3%
Cc1nn(-c2ccccc2)c(C)c1/C=N/NC(=O)c1cc(-c2cccs2)[nH]n1 | 1.2% | 2.0% | 18.4µM* | -10.4%
O=C(NCc1ccc2c(c1)OCO2)Nc1cccc2ccccc12 | -0.8% | 0.2% | 3.7% | 8.3%
O=S1(=O)C=C(Sc2nc3cc(Cl)ccc3o2)c2ccccc21 | 3.8% | 5.5% | 6.31µM* | -2.1%
Cc1ccc(/C=[N+](\[O-])c2ccc(N(C)C)cc2)c2nsnc12 | -5.3% | -0.3% | 10µM* | u
C=COCCNC(=O)Nc1ccc(Cl)c(Cl)c1 | 15.1µM* | -0.6% | u | u
O=C(Nc1cccc2ccccc12)c1cc2c(cc1Br)OCO2 | -2.8% | -0.1% | 11.2µM* | u
CNC(=S)N/N=C(\C)c1ccc(Cl)s1 | 6.0% | 18.4µM* | 16.4µM* | 18.4%
CCOc1ccc2nc(NC(=O)CS(=O)(=O)c3ccc(Cl)cc3)sc2c1 | x | x | -48.2% | x
CN1CCN(C(=S)c2ccc([N+](=O)[O-])cc2)CC1 | -5.8% | 2.4% | 5.1% | u
COc1ccc(/C=C2\Oc3cc(OCC(=O)N4CCC[C@H]4C(=O)O)ccc3C2=O)c(OC)c1 | -5.0% | 0.1% | -1.2% | 30.8%
Cc1c(C(=O)N(C)C)sc2c1c(=O)n(-c1ccc(Cl)c(Cl)c1)c(=O)n2CC(=O)Nc1cccc(C(F)(F)F)c1 | x | x | 2.4% | x
Cc1ccc2sc(N(Cc3cccnc3)C(=O)CCOc3ccccc3)nc2c1C | x | x | 7.4% | x
CCCCn1c(=O)nc2n(-c3ccc(Br)cc3)c3ccccc3cc-2c1=O | x | x | -1.2% | x
COc1cc2c(cc1OC)-c1cc(Nc3ccc(N(C)C)cc3)nc(=O)n1CC2 | 1.4% | -0.3% | u | x
O=[N+]([O-])c1ccc(CNc2cccc(Cl)c2)s1 | 7.57µM* | 0.1% | 0.7% | u
SMILES | Tb PFK inh | B2AR arrestin | BCR signal inh | MBNL1-CUG inh
COc1ccc(C[C@](C)(N)C(=O)O)cc1OC | -2.8% | 0.4% | 23.1µM* | x
Cc1cc(NC(=O)CSc2nc3cc(Cl)ccc3o2)no1 | -1.3% | -0.4% | 1.1% | -0.5%
CC1CCN(S(=O)(=O)c2ccc3[nH]cc(C(=O)NCc4ccc(F)cc4)c(=O)c3c2)CC1 | x | x | 9.2% | x
Cn1cc(/C=N/n2cnc3scc(-c4ccc(Cl)cc4)c3c2=O)c2ccccc21 | 2.3% | -0.2% | 3.55µM* | -7.8%
Cc1cc(C)n2nc(C(=O)Nc3c(C)nn(Cc4ccc(F)cc4)c3C)cc2n1 | u | 0.3% | u | 2.8%
COc1ccc([C@]23Cc4cc(OC)c(OC)cc4C(O2)C2=C(CCCC2=O)O3)cc1 | -0.4%[11.5 µM] | -0.5%[9.22 µM] | -13.6%[9.22 µM] | 4.3%[11.5 µM]
CCCCCCNC(=O)N[C@H](C(=O)NCCC[C@H]1CN2C(=NC[C@H]2C)N1CCC(c1ccccc1)c1ccccc1)C(C)O (stereo not given in full) | -18.6% | 2.9% | 17.8µM* | -5.8%
Cc1ccc(NC(=S)NNC(C)(C)C)cc1 | 14.5% | 8.91µM* | u | 8.5%
O=C(CSC1=Nc2ccccc2C2CC=NN12)Nc1ccc2c(c1)OCO2 (stereo not given) | -15.5% | 0.4% | -16.1% | -0.2%
Oc1ccc(COC2CCCC2)c2cccnc12 | -0.7% | 7.5% | 7.31µM* | x
COc1ccc(/C=C/C(=O)c2ccc(O)cc2)cc1 | -1.7% | -0.5% | u | 6.6%
CCCNC(=S)Nc1cccc(C(F)(F)F)c1 | -9.1% | -0.3% | 6.0% | x
